Laboratory results published in PubChem BioAssay (NCI).
The panel holds about 79,000 compounds, 15% with a hit somewhere; the sample as a whole holds those more often. Active and inactive are the calls of the source. No stated cut-off is given here; in the data, active means growth inhibition above about 70%; inactive means the rest.

Columns and labels:
[1] = NCI Yeast Anticancer Drug Screen. Data for the rad52 strain (AID 147);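 further: 0% = growth of vehicle-treated control cultures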; details: S. cerevisiae rad52 mutant growth inhibition, stronger effect = higher value
Outline: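 Genetically altered yeast (DNA damage repair defect) treated with compound; inhibition calculated relative to vehicle.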

[2] = NCI Yeast Anticancer Drug Screen. Data for the wt1 strain (AID 149);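 further: 0% = growth of vehicle-treated wt1 cultures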; details: S. cerevisiae wt1 strain (SPY 50644) growth inhibition, stronger effect = higher value
Outline: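 wt1 yeast, compound-treated; % growth inhibition vs vehicle control.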

[3] = NCI Yeast Anticancer Drug Screen. Data for the rad50EPP+ strain (AID 151);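 further: 0% = growth of vehicle-treated control cultures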; details: S. cerevisiae rad50 mutant strain, stronger effect = higher value
Outline: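 Strain rad50EPP+; compound exposure; % growth inhibition vs vehicle.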

[4] = NCI Yeast Anticancer Drug Screen. Data for the mgt1 strain (AID 153); details: S. cerevisiae mgt1 mutant growth inhibition, stronger effect = higher value
Outline: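 Read-out: yeast growth inhibition vs vehicle control. Strain mgt1, drawn from a panel altered in DNA damage repair or cell cycle control.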

[5] = NCI Yeast Anticancer Drug Screen. Data for the rad50 strain (AID 155);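 further: 0% = growth of vehicle-only cultures of the same strain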; details: S. cerevisiae rad50 strain growth inhibition, stronger effect = higher value
Outline: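 Genetically altered yeast (DNA repair pathway); compound treatment; growth inhibition vs vehicle ctrl.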

[6] = NCI Yeast Anticancer Drug Screen. Data for the mec2-1 strain (AID 157); details: S. cerevisiae mec2-1 strain, stronger effect = higher value
Outline: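 Cells of the genetically defined mec2-1 yeast strain are incubated with test compound. Inhibition of growth is calculated against vehicle-treated controls.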

[7] = NCI Yeast Anticancer Drug Screen. Data for the rad14 strain (AID 159);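 further: 0% = growth of vehicle-treated control cultures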; details: S. cerevisiae rad14 strain growth inhibition, stronger effect = higher value
Outline: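 Test compounds were applied to a repair-deficient yeast strain. Its growth was then compared with that of cultures given vehicle alone, and inhibition was expressed relative to those controls.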

[8] = NCI Yeast Anticancer Drug Screen. Data for the sgs1 mgt1 strain (AID 161);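 further: 0% = growth of cultures given vehicle only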; details: S. cerevisiae sgs1 mgt1 strain, stronger effect = higher value
Outline: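 Mutant yeast exposed to compound; growth scored against vehicle-only wells.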

[9] = NCI Yeast Anticancer Drug Screen. Data for the bub3 strain (AID 167); details: S. cerevisiae bub3 mutant strain, stronger effect = higher value
Outline: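 Yeast carrying a defined mutation is treated with each compound, and growth is compared with that of vehicle-exposed cells to give inhibition.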

[10] = NCI Yeast Anticancer Drug Screen. Data for the wt2 strain (AID 169);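 further: 0% = growth of vehicle-treated yeast cultures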; details: S. cerevisiae wt2 strain growth inhibition, stronger effect = higher value
Outline: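 Steps: yeast strain treated with compound; growth recorded; inhibition calculated relative to cultures given vehicle alone.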

[11] = NCI Yeast Anticancer Drug Screen. Data for the sgs1 strain (AID 173);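 further: 0% = growth of vehicle-only control cultures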; details: S. cerevisiae sgs1 mutant, stronger effect = higher value
Outline: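 Inhibition of yeast growth served as the measure. The mutant strain was treated with each compound, and growth was normalised to cultures receiving vehicle alone.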

[12] = NCI Yeast Anticancer Drug Screen. Data for the mlh1 rad18 strain (AID 175); details: S. cerevisiae mlh1 rad18 strain growth inhibition, stronger effect = higher value
Outline: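 Compound-treated yeast growth, normalised to vehicle controls. Strain bears defined DNA repair mutations.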

[13] = NCI Yeast Anticancer Drug Screen. Data for the rad18 strain (AID 177); details: S. cerevisiae rad18 mutant growth inhibition, stronger effect = higher value
Outline: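 Inhibition values reflect reduced yeast growth compared with vehicle-treated controls, using a strain engineered with a DNA damage repair defect.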

[14] = NCI Yeast Anticancer Drug Screen. Data for the CLN2oe strain (AID 163);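 further: 0% = growth of vehicle-only control cultures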; details: S. cerevisiae CLN2oe strain, stronger effect = higher value
Outline: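 Strain altered in cell-cycle control, incubated with compound; growth compared to solvent-treated controls.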

[15] = NCI Yeast Anticancer Drug Screen. Data for the cln2 rad14 strain (AID 165);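 further: 0% = growth equal to vehicle treated cultures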; details: S. cerevisiae cln2 rad14 strain, stronger effect = higher value
Outline: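 The screen exposed genetically defined yeast (cln2 rad14) to test compounds and scored growth inhibition relative to vehicle-treated controls.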

[16] = NCI Yeast Anticancer Drug Screen. Data for the mlh1 strain (AID 171);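 further: 0% = growth of vehicle-treated control cultures of the same strain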; details: S. cerevisiae mlh1 strain growth inhibition, stronger effect = higher value
Outline: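 Yeast screen: mutant strain plus compound, growth scored against vehicle control wells.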

[17] = at 5.0 µM (retest, dose inferred, filed as 0.5)
[18] = at 50.0 µM (retest, dose inferred, filed as 5.0)

Measured: growth inhibition

Cc1cc2cc3cc(C)c(N)cc3nc2cc1N
active: [1]; at 33.0 µM 77% | [1]; at 100.0 µM 96% | [2]; at 100.0 µM 89% | [3]; at 33.0 µM 71% | [3]; at 100.0 µM 84% | [4]; at 100.0 µM 94% | [5]; [17] 94% | [5]; at 33.0 µM 86% | [5]; [18] 99% | [5]; at 50.0 µM 81.8% | [5]; at 100.0 µM 96% | [6]; [17] 78% | [6]; at 33.0 µM 82% | [6]; [18] 98% | [6]; at 50.0 µM 75.5% | [6]; at 100.0 µM 97% | [7]; at 33.0 µM 70% | [7]; at 100.0 µM 92% | [8]; [18] 98% | [8]; at 50.0 µM 85.2% | [9]; [18] 96% | [9]; at 50.0 µM 77.8% | [9]; at 100.0 µM 92% | [10]; at 100.0 µM 94% | [11]; at 100.0 µM 91% | [12]; [17] 94% | [12]; [18] 99% | [12]; at 50.0 µM 81.8% | [13]; at 100.0 µM 92%
inactive: [1]; at 1.2 µM -6% | [1]; at 3.7 µM -1% | [1]; at 11.0 µM -7% | [2]; at 1.2 µM -18% | [2]; at 3.7 µM -8% | [2]; at 11.0 µM -6% | [2]; at 33.0 µM 56% | [3]; at 1.2 µM -10% | [3]; at 3.7 µM 20% | [3]; at 11.0 µM 37% | [4]; at 1.2 µM -61% | [4]; at 3.7 µM -60% | [4]; at 11.0 µM -28% | [4]; at 33.0 µM 68% | [5]; at 1.2 µM -9% | [5]; at 3.7 µM -18% | [5]; at 11.0 µM 27% | [6]; at 1.2 µM -18% | [6]; at 3.7 µM -5% | [6]; at 11.0 µM 13% | [7]; at 1.2 µM -7% | [7]; at 3.7 µM -23% | [7]; at 11.0 µM 5% | [8]; [17] 16% | [9]; at 1.2 µM -20% | [9]; at 3.7 µM -5% | [9]; [17] 23% | [9]; at 11.0 µM 8% | [9]; at 33.0 µM 69% | [10]; at 1.2 µM -7% | [10]; at 3.7 µM -12% | [10]; at 11.0 µM 2% | [10]; at 33.0 µM 56% | [11]; at 1.2 µM -43% | [11]; at 3.7 µM -21% | [11]; at 11.0 µM 0% | [11]; at 33.0 µM 66% | [13]; at 1.2 µM -37% | [13]; at 3.7 µM -25% | [13]; at 11.0 µM -11% | [13]; at 33.0 µM 67%

CC(C)(C)c1ccc(NS(=O)(=O)c2ccc(N)cc2)cc1
active: [5]; at 50.0 µM 98.3% | [6]; at 50.0 µM 94.3% | [15]; at 50.0 µM 98.4% | [9]; at 50.0 µM 95.8% | [12]; at 50.0 µM 97.2%
inactive: [1]; at 1.2 µM -1% | [1]; at 3.7 µM -1% | [1]; at 11.0 µM 1% | [1]; at 33.0 µM 6% | [1]; at 100.0 µM 46% | [2]; at 1.2 µM 1% | [2]; at 3.7 µM 2% | [2]; at 11.0 µM 3% | [2]; at 33.0 µM 3% | [2]; at 100.0 µM 12% | [3]; at 1.2 µM 4% | [3]; at 3.7 µM 8% | [3]; at 11.0 µM 10% | [3]; at 33.0 µM 11% | [3]; at 100.0 µM 14% | [4]; at 1.2 µM 0% | [4]; at 3.7 µM -1% | [4]; at 11.0 µM 1% | [4]; at 33.0 µM 2% | [4]; at 100.0 µM 28% | [5]; at 1.2 µM 4% | [5]; at 3.7 µM 3% | [5]; [17] 0% | [5]; at 11.0 µM 14% | [5]; at 33.0 µM 9% | [5]; [18] -22% | [5]; at 100.0 µM 37% | [6]; at 1.2 µM 4% | [6]; at 3.7 µM 4% | [6]; [17] 6% | [6]; at 11.0 µM 6% | [6]; at 33.0 µM 7% | [6]; [18] -5% | [6]; at 100.0 µM 38% | [7]; at 1.2 µM 1% | [7]; at 3.7 µM -1% | [7]; at 11.0 µM 1% | [7]; at 33.0 µM 2% | [7]; at 100.0 µM 40% | [14]; at 1.2 µM 4% | [14]; at 3.7 µM 2% | [14]; at 11.0 µM 1% | [14]; at 33.0 µM 4% | [14]; at 100.0 µM 19% | [15]; [17] 34% | [15]; [18] -111% | [9]; at 1.2 µM 0% | [9]; at 3.7 µM 5% | [9]; [17] 28% | [9]; at 11.0 µM 9% | [9]; at 33.0 µM 18% | [9]; [18] -8% | [9]; at 100.0 µM 12% | [10]; at 1.2 µM 0% | [10]; at 3.7 µM 1% | [10]; at 11.0 µM 1% | [10]; at 33.0 µM 4% | [10]; at 100.0 µM 41% | [16]; at 1.2 µM 5% | [16]; at 3.7 µM 3% | [16]; at 11.0 µM 7% | [16]; at 33.0 µM -13% | [16]; at 100.0 µM 48% | [11]; at 1.2 µM 3% | [11]; at 3.7 µM 6% | [11]; at 11.0 µM 14% | [11]; at 33.0 µM 17% | [11]; at 100.0 µM 60% | [12]; [17] -5% | [12]; [18] -5% | [13]; at 1.2 µM 3% | [13]; at 3.7 µM 3% | [13]; at 11.0 µM 15% | [13]; at 33.0 µM 23% | [13]; at 100.0 µM 54%
